This is a sample that favours compounds with a hit; in the whole collection about 12% have one here.
Pf growth 48h: P. falciparum growth inhibition at 48 hours (one generation); P. falciparum luciferase growth in erythrocytes, 48 h; hit rate 5.9% among 310,000; Potency, µM (top dose mostly 28.7 µM), without a hit: top-dose activity change, negative = inhibition, usual class: inhibitors; also: % is scaled to controls: 0 for no effect and ±100 for the full control effect
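Luciferase-expressing P. falciparum in infected erythrocytes (2% hematocrit, 0.1% parasitemia final) in RPMI 1640/0.5% Albumax were exposed to compound for 48 hours at 37 C, 5% CO2; growth read as luminescence.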
Sm TGR block: S. mansoni TGR enzyme inhibition | Q962Y6 | purified TGR, DTNB reduction, TNB absorbance 405 nm | Potency, µM (highest dose often 114 µM), for the others: at the top dose activity change, negative = inhibition, most hits filed as inhibitors | hit rate 3% among 360,000; also: % is scaled to controls: 0 for no effect and ±100 for the full control effect; nearly all actives have a fitted effect of over 60% in size
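First, TGR (20 nM dispensed) and NADPH were mixed with compound. Second, a 15 min room-temperature incubation followed. Third, further NADPH and then DTNB were added to start the reaction. Finally, TNB absorbance was monitored kinetically.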
AmpC inh no detg: blocks E. coli AmpC beta-lactamase in detergent-free assay; P00811; AmpC nitrocefin hydrolysis, absorbance 480 nm, 0.0001% Triton; Potency, µM (doses to about 57.1 µM), for inactives: at the top dose activity change, negative = inhibition, usual class: inhibitors; hit rate 0.52% among 330,000;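 also: plate controls were no compound for no effect and no enzyme for full effect; nearly all actives have a fitted effect of over 20% in size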
Target sequence (P00811 whole entry, looked up): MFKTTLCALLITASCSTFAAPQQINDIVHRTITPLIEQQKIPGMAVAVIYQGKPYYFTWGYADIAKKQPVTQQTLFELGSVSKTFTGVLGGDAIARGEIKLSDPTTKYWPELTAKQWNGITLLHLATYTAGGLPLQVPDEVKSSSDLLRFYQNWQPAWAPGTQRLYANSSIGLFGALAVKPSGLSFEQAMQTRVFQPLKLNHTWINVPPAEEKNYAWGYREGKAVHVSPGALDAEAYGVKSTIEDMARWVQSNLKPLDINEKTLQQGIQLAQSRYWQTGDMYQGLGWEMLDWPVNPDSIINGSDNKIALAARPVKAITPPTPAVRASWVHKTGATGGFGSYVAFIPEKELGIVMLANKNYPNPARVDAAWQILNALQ
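AmpC (5.3 nM in the dispensed reagent) in 20 mM phosphate pH 7.0 with 0.01% (detergent screen) or 0.0001% Triton X-100 was preincubated with compounds for 15 min at room temperature. Nitrocefin was then added from an 800 uM solution, and hydrolysis was followed at 480 nm.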
Pf growth 96h: P. falciparum growth inhibition at 96 hours; P. falciparum luciferase reporter growth, 96 h; Potency, µM (top dose mostly 28.7 µM), for the others: at the highest dose activity change, negative = inhibition, actives largely listed as inhibitors; hit rate 6.9% among 320,000; AID 504834; also: % is scaled to controls: 0 for no effect and ±100 for the full control effect
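Erythrocytes infected with luciferase-expressing P. falciparum were dispensed at 2% hematocrit and 0.05% parasitemia (final), then incubated with compounds 96 hours at 37 C in 5% CO2. Luminescence after detection reagent addition reported growth.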
SARS PLP yeast: SARS-CoV PLP inhibition in yeast; S. cerevisiae expressing SARS-CoV PLpro, growth rescue; AID 485353; Potency, µM (titrated, usually from 32.9 µM), inactives show at the top dose activity, positive = growth rescue, usual class: activators; hit rate 0.19% among 330,000; calls by dose curve; also: 0% is about no effect; nearly all actives have a fitted effect of over 55% in size
AmpC detergent: blocks E. coli AmpC beta-lactamase in detergent assay. P00811. AmpC hydrolysis of nitrocefin, absorbance 480 nm, 0.01% Triton. Potency, µM (doses to about 114 µM), for inactives: at the top dose activity change, negative = inhibition, actives largely listed as inhibitors. hit rate 0.041% among 370,000. AID 485294;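 also: 0% = no-compound wells and -100% = no-enzyme wells; nearly all actives have a fitted effect of over 25% in size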
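AmpC (5.3 nM in the dispensed reagent) in 20 mM phosphate pH 7.0 with 0.01% (detergent screen) or 0.0001% Triton X-100 was preincubated with compounds for 15 min at room temperature. Nitrocefin was then added from an 800 uM solution, and hydrolysis was followed at 480 nm.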
* hit, by the source's call; ? = inconclusive; . = not tested or not shown; [ ] = dose if it differs, or a comment. Unless noted, calls follow the shape of the dose curve; as a rule, active = well fitted curve in the direction sought with a large enough effect; inconclusive = small, poorly fitted or top-dose-only effect, or another doubt; inactive = no such curve, though single readings can be large; an effect the other way counts as inactive or inconclusive. Potency is read from the fitted curve at half-maximal effect.

SMILES	Pf growth 48h	Sm TGR block	AmpC inh no detg	Pf growth 96h	SARS PLP yeast	AmpC detergent
CC1(C)CC(=O)C2=C(C1)OC1=C(C(=O)CC(C)(C)C1)C2c1ccccc1	.	0.0%	2.9%	?	-4.1%	-7.8%
O=C(NC1=NCCS1)C1CCCCC1	180.8%	0.0%	-20.6%	?	-2.1%	-17.1%
Cc1ccc(-c2noc(CCCC(=O)NCc3ccco3)n2)cc1	.	-2.4%	.	.	.	15.5%
CCOC(=O)C1=C(C)N(C)C(=S)NC1c1ccc(Cl)cc1Cl (stereo not drawn)	-16.9%	3.7%	-22.1%	14.7µM*	?	-3.5%
CCCCN(CC)Cc1ccc(CNC(=S)Nc2cccc(F)c2)o1	?	39.8µM*	35.4%	131.1%	-2.2%	-1.0%
Cn1cncc1C#Cc1c(-c2ccc(S(C)(=O)=O)cc2)sc2ccccc12	.	.	2.0%	.	-5.3%	.
COc1ccc(NS(=O)(=O)c2cc(NC(=O)C3CC3)ccc2N2CCOCC2)cc1	?	-7.1%	-35.3%	-24.6%	-0.1%	-17.3%
O=C(O)C(c1ccccc1)N1C(=O)c2cccc3cccc(c23)C1=O (stereo not drawn)	-17.1%	-19.3%	-18.7%	1.47µM*	0.2%	3.7%
CC(C)C[C@H]1CN=C(Nc2ccccc2)N1CCCC1CCCCC1	?	-9.6%	23.4%	?	2.9%	-16.6%
Cn1c(CCC(=O)OCC(=O)NCc2ccc3c(c2)OCO3)nc(=O)c2ccccc21	11.2%	-3.1%	-5.8%	-16.0%	-0.9%	-4.6%
Cc1ccc(CNS(=O)(=O)c2ccc(F)c(F)c2)n1C	-0.9%	20µM*	-15.7%	2.6%	-0.5%	-1.9%
COCCNCCOc1ccc(C)cc1[N+](=O)[O-]	41.8%	-3.2%	10.2%	?	5.2%	-1.5%
O=C(O)CCn1c(C2CCCCC2)nc2ccccc21	1.4%	0.0%	-7.7%	.	-2.6%	?
CCn1ccc(C(=O)Nc2sc3c(c2C(=O)OC)CCC3)n1	?	?	76.5%	11.7µM*	-8.8%	-9.6%
COCCCN1C(=O)/C(=C/c2ccc(CNS(=O)(=O)c3ccccc3)o2)C(C(=O)OC)=C1C	?	11.2µM*	20.0%	24.7%[1.15 µM]	0.3%	4.9%
COc1cccc(NC(=O)Cn2c(=O)n(Cc3ccc(F)cc3)c(=O)c3sc4ccccc4c32)c1	.	0.0%	.	.	.	13.3%
OCC1OC(n2cnc3c(=S)nc[nH]c32)C(O)C1O (stereo not drawn)	?	.	.	9.53µM*	.	.
CC(=O)Oc1ccc(Cl)cc1/C=C/c1ccc2ccccc2n1	2.62µM*	4.5%	-17.6%	?	-94.9%	-13.1%
Cc1sc2nc(-c3cccs3)nc(N3CCCN(C)CC3)c2c1C	10.4µM*	44.7µM*	68.8%	?	-2.6%	-10.0%
COc1ccc(NS(=O)(=O)c2cc(NC(=O)c3cnc(C)cn3)ccc2N2CCCCC2)cc1	11.7µM*	-6.9%	50.0%	?	-4.8%	-6.7%
O=C(Cc1csc(-c2ccc(Cl)cc2)n1)Nc1cccc(S(=O)(=O)NC2=NCCC2)c1	?	-0.1%	-3.9%	-10.8%	2.2%	?
Cc1ccc(S(=O)(=O)c2nc(-c3ccco3)oc2SCC(N)=O)cc1	1.0%	39.8µM*	-11.9%	?	-1.0%	-7.5%

Assay outcomes as filed in PubChem BioAssay.
